This note sets out measurements from PubChem BioAssay (Tox21).

Where “and” joins values, the source holds several entries; their conditions need not be identical. Equal values may be shown once. Records with an inconclusive call do not appear. Where a structure was tested more than once in an assay, its records may differ in their call. Calls of active or inactive are those of the source. Unless noted, calls follow the shape of the dose curve; as a rule, active = well fitted curve in the direction sought with a large enough effect in the repeat runs; inconclusive = weak or mixed curves; inactive = no such curve, though single readings can be large; an effect the other way counts as inactive or inconclusive.

Assay [1] has as its target Progesterone receptor (Homo sapiens) (UniProt P06401). In words: qHTS assay to identify small molecule agonists of the progesterone receptor (PR) signaling pathway (AID 1346784; calls by dose curve; also: nearly all actives have a fitted effect of over 30% in size). Summed up: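 PR-UAS-bla HEK 293T cells (beta-lactamase reporter under UAS) in 2% charcoal-stripped FBS, dosed with 23 nL compound after 6 hr, incubated 16hr at 37C. LiveBLAzer B/G FRET substrate added, fluorescence read after 2 hours.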
For orientation: qHTS replaces the single test concentration by a dilution series.

Assay [2] shares this target. In words: qHTS assay to identify small molecule antagonists of the progesterone receptor (PR) signaling pathway (AID 1346795; active = well fitted inhibition curve with a large enough effect in the signal ratio in the repeat runs, not every such curve was filed as active; the % refers to the signal ratio). An outline of the steps:
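PR-UAS-bla HEK293T cells with beta-lactamase reporter under UAS control, in 2% charcoal-stripped FBS, treated with compounds plus 1 nM promegestone (R5020, final) for 16 hr at 37C. Read-out: FRET beta-lactamase substrate fluorescence after 2 hr at room temperature.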

A short description of assay [3]: qHTS assay to identify small molecule antagonists of the progesterone receptor (PR) signaling pathway - cell viability counter screen (AID 1346798). Also: series mostly up to about 92 µM; nearly all actives have a fitted effect of over 50% in size. Summed up: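 PR-UAS-bla HEK293T cells, 3,000/well in 2% charcoal-stripped FBS medium, dosed with compounds plus R5020 agonist and incubated 16 h at 37C. Viability then measured in the same wells by CellTiter-Glo luminescence after 30 min at RT.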

Assay [4] in a line: qHTS assay to identify small molecule agonists of the progesterone receptor (PR) signaling pathway - cell viability counter screen (AID 1346799; calls by dose curve; also: nearly all actives have a fitted effect of over 45% in size). An outline of the steps:
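Counter screen in the PR-UAS-bla HEK293T wells (2% charcoal-stripped FBS, 16 h compound exposure at 37 C) after the bla read. CellTiter-Glo added, 30 min at room temperature, luminescence read as cell viability.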

A short description of assay [5]: qHTS assay to identify small molecule antagonists of the TGF-beta/Smad signaling pathway - cell viability counter screen (AID 1346824). Also: nearly all actives have a fitted effect of over 50% in size. Summed up:
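Cytotoxicity counter-screen run in the same wells as the beta-lactamase Smad reporter read: CellTiter-Glo luminescence after 30 min at room temperature. HEK 293T SBE-bla cells had 5 hr compound exposure at 37 C with TGF-beta1 (0.25 ng/mL stock).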

Assay [6] can be described thus: qHTS assay to identify small molecule agonists of the TGF-beta/Smad signaling pathway - cell viability counter screen (AID 1346829). Also: top concentration of the series differs between compounds; nearly all actives have a fitted effect of over 45% in size. An outline of the steps:
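Same-well cytotoxicity: CellTiter-Glo added after the 2 hr room-temperature beta-lactamase substrate step, luminescence measured 30 min later; cells had 5 hr of compound at 37 C.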

Assay [7] in a line: qHTS assay to identify small molecule agonists of the TGF-beta/Smad signaling pathway (AID 1346859; active = well fitted activation curve with a large enough effect in the signal ratio in the repeat runs, not every such curve was filed as active; the % refers to the signal ratio; also: series mostly up to about 77 µM). An outline of the steps:
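SBE-bla HEK293T cells plated overnight, then compound exposure for 5 h at 37 C. Beta-lactamase reporter read with LiveBLAzer B/G FRET substrate after 2 h at room temperature, fluorescence at 405 nm excitation, 460/530 nm emission.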

Assay [8] can be described thus: Human pregnane X receptor (PXR) small molecule agonists, qHTS cell viability counter screen (AID 1346977). Also: nearly all actives have a fitted effect of over 50% in size. Summed up:
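PXR-Luc HepG2 cells (2,000/well, 5% charcoal-stripped FBS) preincubated 5 hr, then exposed to compounds 24 hr at 37 C. Viability read in the same wells by CellTiter-Fluor fluorescence, reagent added at 23 hr, 1 hr incubation.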

A short description of assay [9]: Caspase-3/7 induction in HepG2 cells by small molecules, qHTS assay (AID 1346978). Also: nearly all actives have a fitted effect of over 15% in size. Summed up:
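Caspase-3/7 induction was measured by Caspase-Glo 3/7 luminescence (30 min, room temperature) after a 17 hr compound exposure of wild-type HepG2 cells seeded at 2,000 per well and pre-incubated 5 hr.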

Assay [10] can be described thus: Caspase-3/7 induction in CHO-K1 cells by small molecules, qHTS cell viability counter screen (AID 1346979). Also: nearly all actives have a fitted effect of over 35% in size. An outline of the steps: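 Wild-type CHO-K1 cells (1,500/well) treated with compound after 5 h plating; after 16 h at 37C, viability read as CellTiter-Fluor fluorescence following 1 h reagent incubation, in the same wells as the caspase read.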
Assay [11] in a line: Caspase-3/7 induction in HepG2 cells by small molecules, qHTS cell viability counter screen (AID 1346981). Also: series mostly up to about 92 µM; nearly all actives have a fitted effect of over 30% in size. Summed up: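 HepG2, WT, 2,000 cells/well; 5 hr pre-incubation 37 C/5% CO2; compound pin-transferred from DMSO; 16 hr exposure; CellTiter-Fluor, 1 hr; fluorescence read.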
The target in assay [12] is Nuclear receptor subfamily 1 group I member 2 (Homo sapiens) (UniProt O75469). The experiment in a line: Human pregnane X receptor (PXR) small molecule agonists, qHTS assay (AID 1346982). Also: nearly all actives have a fitted effect of over 35% in size. An outline of the steps: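 Luciferase signal from ONE-Glo (30 min, room temperature) measured activation of hPXR-driven CYP3A4 reporter expression in PXR-Luc HepG2 cells treated with compounds for 24 hr at 37 C.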
Nuclear receptor subfamily 1 group I member 2 (Homo sapiens), sequence (O75469 whole entry, looked up): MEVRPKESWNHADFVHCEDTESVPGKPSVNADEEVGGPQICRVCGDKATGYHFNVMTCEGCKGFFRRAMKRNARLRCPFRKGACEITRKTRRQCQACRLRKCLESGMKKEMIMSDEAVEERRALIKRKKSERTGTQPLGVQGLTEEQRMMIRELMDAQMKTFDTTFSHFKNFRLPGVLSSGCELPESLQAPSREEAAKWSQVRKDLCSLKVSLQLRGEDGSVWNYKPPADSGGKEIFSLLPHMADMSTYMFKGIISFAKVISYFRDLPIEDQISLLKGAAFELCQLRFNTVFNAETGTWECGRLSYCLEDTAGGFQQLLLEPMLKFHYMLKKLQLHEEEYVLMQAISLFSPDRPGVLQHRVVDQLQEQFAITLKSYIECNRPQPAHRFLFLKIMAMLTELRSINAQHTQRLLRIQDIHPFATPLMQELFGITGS

In assay [13] the target is Nuclear receptor subfamily 1 group I member 2 (Rattus norvegicus) (UniProt Q9R1A7). In words: Rat pregnane X receptor (rPXR) activation by small molecules, qHTS assay (AID 1346983). Also: nearly all actives have a fitted effect of over 20% in size. Particulars: rPXR luciferase reporter cells, One-Glo luminescence, 24 h; max activation: stronger effect = higher value. An outline of the steps:
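Luminescent readout (One-Glo luciferase, 30 min room temperature) followed 24 hr compound treatment at 37 C of rPXR cells plated 2,000 per well and preincubated 5hr; qHTS format with compounds delivered in DMSO.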

The target in assay [14] is Nuclear receptor subfamily 1 group I member 2 (Homo sapiens) (UniProt O75469). In words: CYP3A4 induction through human pregnane X receptor (PXR) by small molecules, qHTS assay (AID 1346984). Also: nearly all actives have a fitted effect of over 40% in size. Summed up:
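Luminescence readout: luciferase signal after One-Glo (30 min, room temperature), following 3 h at 37C with 3uM final Luciferin-IPA P450 substrate. Cells were DPX-2 (HepG2, PXR/CYP3A4-luc co-transfected) dosed for 24 h.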

The target is the same in assay [15]. In words: Human pregnane X receptor (PXR) activation by small molecules, qHTS assay (AID 1346985). Also: nearly all actives have a fitted effect of over 40% in size. An outline of the steps:
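DPX-2 cells (HepG2 co-transfected with a PXR response element and a CYP3A4-promoter luciferase construct) were seeded at 2,000 per well, rested 5 hr at 37C, then exposed to DMSO-dissolved compounds for 24 hr. Activation was read as luciferase luminescence.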

For assay [16], the target named is Cytochrome P450 2D6 (Homo sapiens) (UniProt P10635). In words: Cytochrome P450 Family 2 Subfamily D Member 6 (CYP2D6) small molecule antagonists: luciferase reporter qHTS assay (AID 1671196). Also: nearly all actives have a fitted effect of over 50% in size. Also: potency is read from the fitted curve at half-maximal effect. An outline of the steps:
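Read-out is luminescence from luciferin formed by CYP2D6 turnover of a proluciferin substrate, recorded as relative luminescence units. Reactions ran 1 h at room temperature after NADPH regeneration solution was added.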
For orientation: A reporter such as luciferase makes a cellular process visible.

The target in assay [17] is Cytochrome P450 2C19 (Homo sapiens) (UniProt P33261). The experiment in a line: Cytochrome P450 Family 2 Subfamily C Member 19 (CYP2C19) small molecule antagonists: luciferase reporter qHTS assay (AID 1671197). Also: nearly all actives have a fitted effect of over 65% in size. Also: potency is read from the fitted curve at half-maximal effect. Summed up: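 Quantitative high-throughput screen of the Tox21 library using CYP2C19 with proluciferin substrate. Reaction: NADPH regeneration, 37C, 1 h, after 10 min compound preincubation at room temperature. Readout: luminescence.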
Cytochrome P450 2C19 (Homo sapiens), sequence (P33261 whole entry, looked up): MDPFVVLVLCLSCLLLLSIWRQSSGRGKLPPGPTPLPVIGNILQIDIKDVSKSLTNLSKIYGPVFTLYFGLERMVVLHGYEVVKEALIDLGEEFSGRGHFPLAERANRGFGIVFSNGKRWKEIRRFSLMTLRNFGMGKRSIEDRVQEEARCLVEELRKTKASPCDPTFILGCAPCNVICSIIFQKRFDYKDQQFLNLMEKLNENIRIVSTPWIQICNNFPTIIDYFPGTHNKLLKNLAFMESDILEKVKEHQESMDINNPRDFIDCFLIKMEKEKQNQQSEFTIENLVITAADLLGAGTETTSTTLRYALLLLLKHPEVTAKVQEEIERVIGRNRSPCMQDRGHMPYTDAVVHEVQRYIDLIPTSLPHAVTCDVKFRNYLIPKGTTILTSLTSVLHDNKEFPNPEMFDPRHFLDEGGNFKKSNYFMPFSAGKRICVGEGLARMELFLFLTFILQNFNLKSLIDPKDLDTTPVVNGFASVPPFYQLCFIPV

Assay [18] has as its target Thyrotropin-releasing hormone receptor (Homo sapiens) (UniProt P34981). In words: qHTS assay to identify small molecule antagonists of the thyrotropin-releasing hormone receptor (TRHR) signaling pathway (AID 1346877; active = well fitted inhibition curve with a large enough effect in the repeat runs, not every such curve was filed as active; also: series mostly up to about 51 µM). An outline of the steps: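 Intracellular calcium fluorescence, read kinetically every second over 3 min, reports TRH-evoked signalling in HEK293 cells carrying TRHR. Test compounds were added 5 min ahead of a 1 nM TRH challenge.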

Assay [19] has the same target. The experiment in a line: qHTS assay to identify small molecule agonists of the thyrotropin-releasing hormone receptor (TRHR) signaling pathway (AID 1346891; calls by dose curve; also: series mostly up to about 58 µM). Summed up:
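HEK293 cells expressing TRHR plated 18 h at 37 C/5% CO2, calcium dye-loaded 2 h at 37 C, then compound added (agonist mode); kinetic calcium fluorescence read 3 min at 1 s intervals; 15 concentrations in triplicate.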

Assay [20] can be described thus: Caspase-3/7 induction in CHO-K1 cells by small molecules, qHTS assay (AID 1346980). Also: nearly all actives have a fitted effect of over 15% in size. Summed up: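 Luminescent Caspase-Glo 3/7 read (30min, room temperature) quantified apoptosis induction. Cells were wild-type CHO-K1, treated with compound for 17hr at 37 C and 5% CO2.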
% is scaled to controls: 0 for no effect and ±100 for the full control effect.

Thyrotropin-releasing hormone receptor (Homo sapiens), sequence (P34981 whole entry, looked up): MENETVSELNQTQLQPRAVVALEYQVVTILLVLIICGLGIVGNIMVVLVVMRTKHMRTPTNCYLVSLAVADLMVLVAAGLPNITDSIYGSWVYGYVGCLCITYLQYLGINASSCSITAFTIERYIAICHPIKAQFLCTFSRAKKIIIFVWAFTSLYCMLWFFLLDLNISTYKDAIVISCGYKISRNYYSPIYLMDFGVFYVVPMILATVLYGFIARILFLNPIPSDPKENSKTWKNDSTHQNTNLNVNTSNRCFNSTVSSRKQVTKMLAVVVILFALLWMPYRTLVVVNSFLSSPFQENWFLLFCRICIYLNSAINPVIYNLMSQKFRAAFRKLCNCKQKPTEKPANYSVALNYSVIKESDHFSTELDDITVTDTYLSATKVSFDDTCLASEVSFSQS
Nuclear receptor subfamily 1 group I member 2 (Rattus norvegicus), sequence (Q9R1A7 whole entry, looked up): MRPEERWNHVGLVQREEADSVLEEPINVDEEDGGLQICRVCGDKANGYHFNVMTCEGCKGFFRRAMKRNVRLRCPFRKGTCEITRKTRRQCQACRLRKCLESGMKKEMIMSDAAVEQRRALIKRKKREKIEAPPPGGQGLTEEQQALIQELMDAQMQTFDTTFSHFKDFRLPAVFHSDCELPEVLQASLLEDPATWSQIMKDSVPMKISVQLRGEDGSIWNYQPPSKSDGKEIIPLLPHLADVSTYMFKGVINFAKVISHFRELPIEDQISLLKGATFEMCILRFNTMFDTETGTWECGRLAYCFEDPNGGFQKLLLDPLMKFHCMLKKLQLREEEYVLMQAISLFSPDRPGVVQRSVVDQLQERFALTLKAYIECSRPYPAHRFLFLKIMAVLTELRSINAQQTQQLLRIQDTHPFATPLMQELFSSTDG
Progesterone receptor (Homo sapiens), sequence (P06401 whole entry, looked up): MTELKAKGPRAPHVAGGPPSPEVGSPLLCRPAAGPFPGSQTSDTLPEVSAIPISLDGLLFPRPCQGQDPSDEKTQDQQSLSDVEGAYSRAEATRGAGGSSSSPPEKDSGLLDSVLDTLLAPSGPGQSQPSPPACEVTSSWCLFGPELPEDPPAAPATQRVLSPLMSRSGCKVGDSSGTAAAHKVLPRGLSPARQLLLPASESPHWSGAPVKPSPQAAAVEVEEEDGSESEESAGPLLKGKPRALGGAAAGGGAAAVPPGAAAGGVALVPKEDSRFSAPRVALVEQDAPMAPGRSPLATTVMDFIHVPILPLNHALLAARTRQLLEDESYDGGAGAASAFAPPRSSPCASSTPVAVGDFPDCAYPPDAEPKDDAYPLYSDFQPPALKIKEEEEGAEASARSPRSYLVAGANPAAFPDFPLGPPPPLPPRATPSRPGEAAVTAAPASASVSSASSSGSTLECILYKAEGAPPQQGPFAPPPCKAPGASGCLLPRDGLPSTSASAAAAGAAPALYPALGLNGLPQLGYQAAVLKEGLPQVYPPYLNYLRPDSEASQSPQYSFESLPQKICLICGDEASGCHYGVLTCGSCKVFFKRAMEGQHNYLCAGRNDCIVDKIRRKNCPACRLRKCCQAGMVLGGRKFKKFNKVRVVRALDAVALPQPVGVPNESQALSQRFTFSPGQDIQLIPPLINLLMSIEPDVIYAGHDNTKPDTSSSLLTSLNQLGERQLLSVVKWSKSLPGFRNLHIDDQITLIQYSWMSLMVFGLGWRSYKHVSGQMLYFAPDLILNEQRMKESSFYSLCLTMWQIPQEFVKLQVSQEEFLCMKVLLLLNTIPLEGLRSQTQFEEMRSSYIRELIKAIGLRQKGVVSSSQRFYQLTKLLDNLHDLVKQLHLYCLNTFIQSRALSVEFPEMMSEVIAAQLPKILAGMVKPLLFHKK
Cytochrome P450 2D6 (Homo sapiens), sequence (P10635 whole entry, looked up): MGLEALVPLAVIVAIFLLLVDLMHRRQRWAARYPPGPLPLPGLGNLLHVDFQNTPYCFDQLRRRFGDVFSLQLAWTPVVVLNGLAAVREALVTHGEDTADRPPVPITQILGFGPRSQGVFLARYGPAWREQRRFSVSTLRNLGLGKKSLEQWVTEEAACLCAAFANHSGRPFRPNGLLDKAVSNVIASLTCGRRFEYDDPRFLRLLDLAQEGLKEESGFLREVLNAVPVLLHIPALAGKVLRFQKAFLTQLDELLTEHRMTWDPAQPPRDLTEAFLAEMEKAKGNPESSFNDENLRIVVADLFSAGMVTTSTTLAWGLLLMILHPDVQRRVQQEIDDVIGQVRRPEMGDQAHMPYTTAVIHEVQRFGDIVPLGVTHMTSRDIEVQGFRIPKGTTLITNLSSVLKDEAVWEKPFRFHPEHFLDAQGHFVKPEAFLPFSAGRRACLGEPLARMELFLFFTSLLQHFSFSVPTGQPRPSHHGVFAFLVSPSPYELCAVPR

Take `Cc1cn([C@H]2C=C[C@@H](CO)O2)c(=O)[nH]c1=O`: the Potency result in [1], in [2], in [3], in [4], in assay [5] and in assay [6] was “inactive” in each case. Also, the Potency entry in assay [8], in assay [9], in assay [10], in assay [11], in assay [12] and in assay [14] was “inactive” in each case. Further, the Potency entry in [16] and in assay [17] was “inactive” each time. For the same compound, the outcome in assay [7] and in [15] was inactive. In addition, the max activation in [13] was -2.07% (inactive).
Consider `CS(=O)(=O)OCCCCOS(C)(=O)=O`, for which the Potency entry in assay [1], in assay [2], in assay [3], in [4], in [5] and in assay [6] was “inactive” in each case. The Potency entry in assay [18], in assay [19], in assay [8], in [10], in assay [11] and in [12] was “inactive” throughout. Further, the Potency result in assay [14] was “inactive”. Besides, the compound was classed as inactive in assay [7] and in [15]. Further, the max activation in assay [13] is -4.1% (inactive). Moreover, the Potency in assay [16] was 35.7 µM (active); in [17], 56.6 µM (active) and inactive.
As for `C[C@](N)(Cc1ccc(O)c(O)c1)C(=O)O`, the Potency result in assay [1], in assay [2], in assay [3], in [4], in assay [5] and in assay [6] was “inactive” each time. For the same compound, the Potency result in assay [18], in assay [19], in assay [8], in assay [10], in assay [11] and in assay [12] was “inactive” each time. Besides, the Potency entry in assay [14], in assay [16] and in assay [17] was “inactive” each time. The outcome in assay [7] and in assay [15] was inactive. In assay [13], the max activation was -6.56% (inactive).
Turning to `Cc1ccc(S(=O)(=O)O)cc1`, the Potency entry in [1], in assay [2], in assay [3], in assay [4], in assay [5] and in [6] was “inactive” throughout. Also, the Potency entry in assay [8], in [10], in assay [20] and in assay [11] was “inactive” throughout. Also, in assay [7], the compound was called inactive.
For the compound `O=c1[nH]cnc2c1ncn2[C@H]1CC[C@@H](CO)O1`, the Potency entry in [1], in [2], in assay [3], in assay [4], in assay [5] and in [6] was “inactive” each time. Further, the Potency entry in [8], in [9], in assay [10], in assay [11], in assay [12] and in [14] was “inactive” in each case. Further, the Potency entry in assay [16] and in assay [17] was “inactive” each time. Further, the outcome in assay [7] and in assay [15] was inactive. The max activation in assay [13] is 0.0547% (inactive).
For the compound `O=C1O[C@H]([C@@H](O)CO)C(O)=C1O`, the Potency entry in [1], in [2], in assay [3], in assay [4], in assay [5] and in assay [6] was “inactive” each time. In addition, the Potency entry in [8], in assay [9], in assay [10], in assay [20], in assay [11] and in assay [12] was “inactive” each time. The Potency entry in assay [14], in assay [16] and in assay [17] was “inactive” each time. For the same compound, the call in [7] and in assay [15] was inactive. The max activation in [13] is -0.298% (inactive) and -0.0182% (inactive).
